According to the supplement of paper PMC11732987, “Enantioselective OTUD7B fragment discovery through chemoproteomics screening and high-throughput optimisation” (Communications Chemistry, 2025):
Unmarked numbers belong to inactive results.

How the values were obtained:
Assay in all cases: log2 ratio of Biotin-Ahx-Ub-VS probe labelling (fragment/DMSO); higher = less target engagement (more negative = stronger competition), active = hit call of the paper (q ≤ 0.05, log2 ratio ≤ -1)
Details in all cases: compound concentration: 200 uM; treatment time: 3 h
[1] = target: UniProt O00507
In short: (§1)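 Triplicate samples of HEK293T lysate, 495 µg each, received fragment at 200 µM or vehicle for 3 h, followed by Biotin-Ahx-Ub-VS (0.5 µM final) for 1 h. After NeutrAvidin enrichment of labelled DUBs and LysC/trypsin digestion, peptides were run by diaPASEF LC-MS/MS. The values are average log2 fragment/vehicle ratios from global-median-normalised Spectronaut label-free quantities, tested by unpaired t-test on proteins having ≥2 unique peptides.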

[2] = target: UniProt P51784
In short: as §1

[3] = target: T1, UniProt Q5T2D3
T1 sequence (whole entry): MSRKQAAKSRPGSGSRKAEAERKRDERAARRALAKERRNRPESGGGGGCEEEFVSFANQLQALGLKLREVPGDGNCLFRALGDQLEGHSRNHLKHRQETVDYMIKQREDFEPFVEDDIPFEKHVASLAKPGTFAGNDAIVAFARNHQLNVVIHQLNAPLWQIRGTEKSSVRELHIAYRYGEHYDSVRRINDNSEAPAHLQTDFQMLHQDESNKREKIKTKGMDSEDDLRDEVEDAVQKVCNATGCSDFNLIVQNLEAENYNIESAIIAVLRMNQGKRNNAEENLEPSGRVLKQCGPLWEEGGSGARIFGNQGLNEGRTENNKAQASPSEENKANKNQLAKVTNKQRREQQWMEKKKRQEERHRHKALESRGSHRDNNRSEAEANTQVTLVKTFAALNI
In short: as §1

[4] = target: T2, UniProt Q8TE49
T2 sequence (whole entry): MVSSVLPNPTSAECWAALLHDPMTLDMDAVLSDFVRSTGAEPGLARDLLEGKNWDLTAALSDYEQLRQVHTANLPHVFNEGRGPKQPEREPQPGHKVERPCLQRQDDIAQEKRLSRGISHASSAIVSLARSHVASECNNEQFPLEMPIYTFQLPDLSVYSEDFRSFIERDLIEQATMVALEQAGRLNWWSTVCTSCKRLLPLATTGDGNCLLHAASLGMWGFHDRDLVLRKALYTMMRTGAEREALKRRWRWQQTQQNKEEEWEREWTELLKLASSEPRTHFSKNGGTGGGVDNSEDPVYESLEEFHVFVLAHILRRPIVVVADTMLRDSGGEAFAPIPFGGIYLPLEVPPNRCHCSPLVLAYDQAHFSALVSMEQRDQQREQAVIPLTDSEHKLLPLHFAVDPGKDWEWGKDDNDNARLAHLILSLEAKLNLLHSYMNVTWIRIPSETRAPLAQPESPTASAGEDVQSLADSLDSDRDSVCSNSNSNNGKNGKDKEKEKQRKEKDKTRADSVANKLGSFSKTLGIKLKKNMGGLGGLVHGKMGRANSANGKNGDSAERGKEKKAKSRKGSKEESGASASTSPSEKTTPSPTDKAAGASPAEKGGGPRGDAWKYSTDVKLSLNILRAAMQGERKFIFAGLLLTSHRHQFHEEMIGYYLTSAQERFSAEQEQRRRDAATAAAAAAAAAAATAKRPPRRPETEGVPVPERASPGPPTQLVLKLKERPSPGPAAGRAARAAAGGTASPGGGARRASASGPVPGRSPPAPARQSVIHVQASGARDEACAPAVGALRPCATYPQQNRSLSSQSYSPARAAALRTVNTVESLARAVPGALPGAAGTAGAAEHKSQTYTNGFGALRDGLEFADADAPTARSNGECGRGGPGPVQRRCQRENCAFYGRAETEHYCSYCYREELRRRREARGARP
In short: as §1

[5] = target: T3, UniProt Q9P2H5
T3 sequence (whole entry): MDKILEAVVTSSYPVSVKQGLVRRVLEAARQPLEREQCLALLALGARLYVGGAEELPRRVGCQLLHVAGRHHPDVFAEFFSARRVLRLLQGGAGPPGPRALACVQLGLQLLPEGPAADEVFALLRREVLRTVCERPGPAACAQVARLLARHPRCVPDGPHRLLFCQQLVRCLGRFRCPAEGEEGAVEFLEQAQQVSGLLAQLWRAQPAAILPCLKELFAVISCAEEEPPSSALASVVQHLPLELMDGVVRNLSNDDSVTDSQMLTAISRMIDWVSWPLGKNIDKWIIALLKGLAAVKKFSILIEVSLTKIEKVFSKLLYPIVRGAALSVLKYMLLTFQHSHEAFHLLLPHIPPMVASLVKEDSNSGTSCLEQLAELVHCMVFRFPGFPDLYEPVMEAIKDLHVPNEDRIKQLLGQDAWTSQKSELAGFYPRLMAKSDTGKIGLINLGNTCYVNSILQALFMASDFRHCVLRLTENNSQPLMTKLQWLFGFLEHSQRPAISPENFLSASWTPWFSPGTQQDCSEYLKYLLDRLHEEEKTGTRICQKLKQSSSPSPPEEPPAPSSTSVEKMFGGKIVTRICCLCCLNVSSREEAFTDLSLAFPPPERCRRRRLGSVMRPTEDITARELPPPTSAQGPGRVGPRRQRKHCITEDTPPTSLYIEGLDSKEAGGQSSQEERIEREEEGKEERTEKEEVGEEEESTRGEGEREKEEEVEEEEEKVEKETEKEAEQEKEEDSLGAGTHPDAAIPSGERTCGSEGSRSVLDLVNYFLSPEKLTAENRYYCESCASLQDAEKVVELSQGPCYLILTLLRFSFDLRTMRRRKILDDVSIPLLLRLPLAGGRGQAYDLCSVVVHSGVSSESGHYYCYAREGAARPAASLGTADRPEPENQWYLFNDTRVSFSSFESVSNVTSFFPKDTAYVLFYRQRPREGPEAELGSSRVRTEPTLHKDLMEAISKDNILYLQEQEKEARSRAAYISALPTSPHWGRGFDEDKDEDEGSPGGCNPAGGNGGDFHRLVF
In short: as §1

[6] = target: T4, UniProt Q9UGI0
T4 sequence (whole entry): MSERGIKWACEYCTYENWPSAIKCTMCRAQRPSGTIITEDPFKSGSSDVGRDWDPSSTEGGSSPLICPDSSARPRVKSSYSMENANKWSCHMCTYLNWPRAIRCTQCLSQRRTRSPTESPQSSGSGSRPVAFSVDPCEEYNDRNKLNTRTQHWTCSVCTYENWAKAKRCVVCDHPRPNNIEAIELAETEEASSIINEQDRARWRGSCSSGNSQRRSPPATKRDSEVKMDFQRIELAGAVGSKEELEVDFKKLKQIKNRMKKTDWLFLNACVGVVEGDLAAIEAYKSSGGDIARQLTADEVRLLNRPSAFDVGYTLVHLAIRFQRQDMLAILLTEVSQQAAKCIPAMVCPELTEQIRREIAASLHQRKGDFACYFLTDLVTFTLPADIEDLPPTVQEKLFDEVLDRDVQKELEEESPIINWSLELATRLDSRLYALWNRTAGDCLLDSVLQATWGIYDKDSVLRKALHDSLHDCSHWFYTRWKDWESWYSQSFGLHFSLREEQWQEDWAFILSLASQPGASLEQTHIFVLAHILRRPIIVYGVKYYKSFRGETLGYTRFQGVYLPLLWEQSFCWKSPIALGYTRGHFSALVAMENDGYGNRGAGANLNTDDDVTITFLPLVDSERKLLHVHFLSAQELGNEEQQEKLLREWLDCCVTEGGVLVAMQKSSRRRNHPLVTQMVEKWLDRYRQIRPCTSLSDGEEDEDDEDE
In short: as §1

[7] = target: T5, YOD1 (UniProt Q5VVQ6)
T5 sequence (whole entry): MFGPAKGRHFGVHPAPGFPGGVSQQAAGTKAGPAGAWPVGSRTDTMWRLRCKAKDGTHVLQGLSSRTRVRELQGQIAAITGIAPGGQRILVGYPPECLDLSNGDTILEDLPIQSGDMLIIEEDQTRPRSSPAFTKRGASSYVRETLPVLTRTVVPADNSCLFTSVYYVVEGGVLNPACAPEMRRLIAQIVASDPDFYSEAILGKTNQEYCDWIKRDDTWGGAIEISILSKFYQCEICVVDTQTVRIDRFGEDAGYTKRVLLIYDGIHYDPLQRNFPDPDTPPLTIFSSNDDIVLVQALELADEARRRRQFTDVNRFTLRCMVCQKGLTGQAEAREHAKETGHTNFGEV
In short: as §1

Chain of UniProt O00507 (O00507 whole entry, the tested form may be a part): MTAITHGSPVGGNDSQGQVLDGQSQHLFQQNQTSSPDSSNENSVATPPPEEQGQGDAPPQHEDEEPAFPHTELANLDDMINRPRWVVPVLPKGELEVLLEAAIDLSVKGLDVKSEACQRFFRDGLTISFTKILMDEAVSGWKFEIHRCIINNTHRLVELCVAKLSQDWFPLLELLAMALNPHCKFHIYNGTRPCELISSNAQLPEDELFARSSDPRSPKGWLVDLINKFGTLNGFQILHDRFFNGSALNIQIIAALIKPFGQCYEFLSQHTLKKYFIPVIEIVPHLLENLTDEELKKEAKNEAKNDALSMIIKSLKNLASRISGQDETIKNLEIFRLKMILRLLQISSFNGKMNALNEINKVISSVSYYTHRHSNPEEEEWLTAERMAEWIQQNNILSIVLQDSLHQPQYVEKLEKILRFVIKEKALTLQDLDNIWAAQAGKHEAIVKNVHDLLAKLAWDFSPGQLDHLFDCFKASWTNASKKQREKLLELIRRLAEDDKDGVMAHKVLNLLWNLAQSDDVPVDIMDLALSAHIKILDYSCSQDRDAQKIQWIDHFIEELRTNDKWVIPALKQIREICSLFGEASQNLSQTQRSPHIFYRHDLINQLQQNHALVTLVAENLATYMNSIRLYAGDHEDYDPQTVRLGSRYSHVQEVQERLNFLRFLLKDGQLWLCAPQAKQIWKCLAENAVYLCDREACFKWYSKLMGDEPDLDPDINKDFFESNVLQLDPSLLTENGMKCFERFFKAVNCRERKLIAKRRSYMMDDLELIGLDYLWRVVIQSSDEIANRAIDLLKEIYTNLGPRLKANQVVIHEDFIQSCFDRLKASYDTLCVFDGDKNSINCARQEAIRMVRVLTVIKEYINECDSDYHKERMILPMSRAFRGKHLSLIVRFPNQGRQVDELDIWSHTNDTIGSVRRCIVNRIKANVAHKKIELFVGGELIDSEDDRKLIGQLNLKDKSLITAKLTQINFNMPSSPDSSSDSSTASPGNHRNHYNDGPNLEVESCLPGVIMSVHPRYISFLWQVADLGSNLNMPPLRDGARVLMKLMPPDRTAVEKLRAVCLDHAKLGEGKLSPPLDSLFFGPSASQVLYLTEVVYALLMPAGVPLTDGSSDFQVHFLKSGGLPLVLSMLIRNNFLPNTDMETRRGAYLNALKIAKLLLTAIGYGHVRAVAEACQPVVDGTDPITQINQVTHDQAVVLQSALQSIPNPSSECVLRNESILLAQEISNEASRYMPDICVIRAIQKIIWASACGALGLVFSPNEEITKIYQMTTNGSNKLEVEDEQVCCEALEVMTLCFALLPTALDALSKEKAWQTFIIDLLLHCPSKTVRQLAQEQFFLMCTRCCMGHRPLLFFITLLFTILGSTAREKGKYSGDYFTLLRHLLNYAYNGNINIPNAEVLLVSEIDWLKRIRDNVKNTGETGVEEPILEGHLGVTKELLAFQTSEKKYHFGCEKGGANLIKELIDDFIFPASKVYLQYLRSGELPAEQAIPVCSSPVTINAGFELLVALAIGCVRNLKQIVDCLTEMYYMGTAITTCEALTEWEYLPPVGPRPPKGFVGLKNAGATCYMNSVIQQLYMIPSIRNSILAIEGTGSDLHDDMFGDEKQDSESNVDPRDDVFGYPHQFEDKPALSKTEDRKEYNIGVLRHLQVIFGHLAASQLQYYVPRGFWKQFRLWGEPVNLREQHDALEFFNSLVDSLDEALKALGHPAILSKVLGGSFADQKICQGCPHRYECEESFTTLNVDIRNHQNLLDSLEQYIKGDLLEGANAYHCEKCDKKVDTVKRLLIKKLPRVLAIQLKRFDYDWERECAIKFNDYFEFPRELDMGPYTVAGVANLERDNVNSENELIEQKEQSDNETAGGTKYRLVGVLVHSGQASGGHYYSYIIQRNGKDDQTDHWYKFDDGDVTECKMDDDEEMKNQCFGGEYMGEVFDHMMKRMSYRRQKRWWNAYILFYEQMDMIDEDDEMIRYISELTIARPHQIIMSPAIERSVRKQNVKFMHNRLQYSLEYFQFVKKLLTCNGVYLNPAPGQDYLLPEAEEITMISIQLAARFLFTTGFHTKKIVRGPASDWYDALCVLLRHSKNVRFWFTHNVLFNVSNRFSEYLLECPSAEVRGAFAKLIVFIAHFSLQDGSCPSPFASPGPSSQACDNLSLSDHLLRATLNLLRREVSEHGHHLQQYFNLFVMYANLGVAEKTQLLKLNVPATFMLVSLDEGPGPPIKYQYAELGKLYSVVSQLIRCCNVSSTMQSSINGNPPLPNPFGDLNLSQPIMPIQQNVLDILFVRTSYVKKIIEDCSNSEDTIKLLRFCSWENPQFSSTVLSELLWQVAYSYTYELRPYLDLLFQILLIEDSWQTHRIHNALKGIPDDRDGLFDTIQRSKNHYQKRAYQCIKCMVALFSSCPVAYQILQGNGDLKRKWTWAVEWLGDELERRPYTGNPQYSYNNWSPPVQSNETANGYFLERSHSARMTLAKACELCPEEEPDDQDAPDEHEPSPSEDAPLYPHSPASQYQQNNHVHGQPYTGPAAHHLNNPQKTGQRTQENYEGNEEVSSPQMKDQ
Chain of UniProt P51784 (P51784 whole entry): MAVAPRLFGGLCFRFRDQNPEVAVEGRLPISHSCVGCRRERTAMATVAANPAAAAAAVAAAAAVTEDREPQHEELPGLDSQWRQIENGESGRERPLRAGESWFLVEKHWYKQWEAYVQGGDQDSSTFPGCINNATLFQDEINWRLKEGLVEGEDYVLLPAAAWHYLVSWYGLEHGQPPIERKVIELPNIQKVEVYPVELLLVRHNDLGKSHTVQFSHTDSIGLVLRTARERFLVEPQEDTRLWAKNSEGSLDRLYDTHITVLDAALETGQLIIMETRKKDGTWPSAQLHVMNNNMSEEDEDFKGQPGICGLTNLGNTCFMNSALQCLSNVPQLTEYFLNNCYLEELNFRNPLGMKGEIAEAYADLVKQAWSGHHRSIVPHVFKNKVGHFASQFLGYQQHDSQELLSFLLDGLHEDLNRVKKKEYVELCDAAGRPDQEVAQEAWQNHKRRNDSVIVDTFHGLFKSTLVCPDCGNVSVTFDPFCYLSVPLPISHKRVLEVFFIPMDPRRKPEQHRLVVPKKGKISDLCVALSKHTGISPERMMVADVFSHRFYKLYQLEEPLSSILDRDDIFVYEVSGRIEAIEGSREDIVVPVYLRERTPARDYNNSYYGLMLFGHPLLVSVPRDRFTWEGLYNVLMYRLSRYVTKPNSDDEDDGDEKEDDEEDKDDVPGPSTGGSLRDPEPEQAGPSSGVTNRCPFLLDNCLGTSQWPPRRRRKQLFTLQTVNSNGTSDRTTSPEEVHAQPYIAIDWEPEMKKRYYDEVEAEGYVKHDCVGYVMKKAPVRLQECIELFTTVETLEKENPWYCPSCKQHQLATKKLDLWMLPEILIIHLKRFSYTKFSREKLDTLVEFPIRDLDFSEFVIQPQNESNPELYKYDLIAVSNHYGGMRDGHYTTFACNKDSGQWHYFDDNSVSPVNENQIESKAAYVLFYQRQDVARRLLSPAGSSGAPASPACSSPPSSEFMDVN

| SMILES | log2 ratio of Biotin-Ahx-Ub-VS probe labelling [1] | log2 ratio of Biotin-Ahx-Ub-VS probe labelling [2] | log2 ratio of Biotin-Ahx-Ub-VS probe labelling [3] | log2 ratio of Biotin-Ahx-Ub-VS probe labelling [4] | log2 ratio of Biotin-Ahx-Ub-VS probe labelling [5] | log2 ratio of Biotin-Ahx-Ub-VS probe labelling [6] | log2 ratio of Biotin-Ahx-Ub-VS probe labelling [7] |
| --- | --- | --- | --- | --- | --- | --- | --- |
| Cc1cc(C2CCCN2C(=O)CCl)nn1C.Cl (stereo not drawn) | -0.0169 | -0.386 | -0.106 | -0.432 | -0.247 | 0.115 | -0.199 |
| Cc1cccc2nc(CCNC(=O)CCl)cn12.Cl | -0.595 | -0.113 | -0.351 | -0.764 | -0.327 | -0.846 | -0.336 |
| Cc1cc(Cl)ccc1NC(=O)CCl | 0.519 | -0.115 | -0.142 | -0.396 | -0.193 | -0.477 | -0.175 |
| O=C(CCl)N1CCC(c2noc3cc(F)ccc23)CC1 | -0.609 | 0.00105 | -0.212 | -0.807 | -0.0991 | -1.02 (active) | -0.0109 |
| CC1CCc2onc(CNC(=O)CCl)c2C1 (stereo not drawn) | 0.195 | 0.152 | -0.305 | -0.691 | -0.252 | -0.538 | 0.146 |
| O=C(CCl)N1CCC(O)(Cc2ccc(F)cc2)C1 (stereo not drawn) | -0.253 | 0.313 | -0.16 | -0.0913 | 0.0413 | -0.196 | 0.2 |
| CCN(C(=O)CCl)C1CCCCC1 | 0.476 | 0.0309 | -0.00741 | -0.32 | -0.0524 | 0.069 | 0.333 |
| Cc1ccn2cc(CNC(=O)CCl)nc2c1.Cl | 0.237 | -0.0387 | -0.599 | -0.359 | -0.141 | -0.262 | 0.0926 |
| O=C(CCl)N1CCOC(CCc2ccccc2)C1 (stereo not drawn) | -0.798 | -0.097 | -0.306 | -0.84 | -0.236 | -0.876 | -0.418 |
